21 compounds from PubChem BioAssay (NCI) can be followed below.

About 79,000 compounds went through this panel and 15% of them were active in at least one assay; those are over-represented in the sample as a whole. Values without a mark were called inactive. The source made the active and inactive calls. Rule as the data show it: active = growth inhibition above about 70%; inactive = the rest.

The nature of experiment [1]: NCI Yeast Anticancer Drug Screen. Data for the rad50 strain (AID 155).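 Also: 0% = growth of vehicle-only cultures of the same strain.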 The conditions noted are these: S. cerevisiae rad50 strain growth inhibition; at 50.0 µM; hits give high values. In short, it runs like this: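 Genetically altered yeast (DNA repair pathway); compound treatment; growth inhibition vs vehicle ctrl.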
Experiment [2] in a line: NCI Yeast Anticancer Drug Screen. Data for the mec2-1 strain (AID 157). The conditions noted are these: S. cerevisiae mec2-1 strain, at 50.0 µM, hits give high values. In short, it runs like this:
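Cells of the genetically defined mec2-1 yeast strain are incubated with test compound. Inhibition of growth is calculated against vehicle-treated controls.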

Experiment [3] can be described thus: NCI Yeast Anticancer Drug Screen. Data for the sgs1 mgt1 strain (AID 161).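 Also: 0% = growth of cultures given vehicle only.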 The conditions noted are these: S. cerevisiae sgs1 mgt1 strain, at 50.0 µM, hits give high values. In short, it runs like this:
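Test agents were incubated with a DNA-repair-mutant yeast strain. Growth was then read and compared against vehicle-treated controls.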

Experiment [4] in a line: NCI Yeast Anticancer Drug Screen. Data for the cln2 rad14 strain (AID 165).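 Also: 0% = growth equal to vehicle treated cultures.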 The conditions noted are these: S. cerevisiae cln2 rad14 strain, at 50.0 µM, hits give high values. In short, it runs like this:
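The screen exposed genetically defined yeast (cln2 rad14) to test compounds and scored growth inhibition relative to vehicle-treated controls.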

The nature of experiment [5]: NCI Yeast Anticancer Drug Screen. Data for the bub3 strain (AID 167). The conditions noted are these: S. cerevisiae bub3 mutant strain, at 50.0 µM, hits give high values. The gist of the method: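 Yeast carrying a defined mutation is treated with each compound, and growth is compared with that of vehicle-exposed cells to give inhibition.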
Experiment [6] is described as follows: NCI Yeast Anticancer Drug Screen. Data for the mlh1 rad18 strain (AID 175). The conditions noted are these: S. cerevisiae mlh1 rad18 strain growth inhibition; at 50.0 µM; hits give high values. The gist of the method:
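Compound-treated yeast growth, normalised to vehicle controls. Strain bears defined DNA repair mutations.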

Consider `CCC(=O)c1ccc(N)cc1`, for which the growth inhibition in experiment [1] is 7.95%; in experiment [2] it was 4.45%; in experiment [3] it was 2.15%; in experiment [4], -26.4%; in experiment [5], -4.8%; in experiment [6], 6.25%.
As to `CC1OC(OC2C(O)C(O)C(O)C(O)C2O)C(N)CC1N=C(N)C(=O)O` (stereo unspecified), the growth inhibition in experiment [1] was 12.5%; in experiment [2], 3.6%; in experiment [3] it was -18.1%; in experiment [4], -34.5%; in experiment [5], -0.35%; in experiment [6], 23.6%.
For the compound `CC1OC(=O)C2CC3CCCCC3C(/C=C/C3CCCC(C)N3C)C12` (stereo unspecified), the growth inhibition in experiment [1] was 1.2%; in experiment [2], -11.2%; in experiment [3] it was -11.2%; in experiment [4], 28.4%; in experiment [5], -10.4%; in experiment [6] it was -2.35%.
Regarding `CN(C)C(=O)Sc1ccc(S(=O)(=O)F)cc1[N+](=O)[O-]`, the growth inhibition was 65.5% in experiment [1]; 36.9% in experiment [2]; 76.7% (active) in experiment [3]; 42.5% in experiment [4]; 34.4% in experiment [5]; 34.6% in experiment [6].
In the case of `CC(=O)O[C@@]12CO[C@@H]1CC(O)[C@@]1(C)C(=O)[C@H](O)C3=C(C)C(O)C[C@@](O)(C(OC(=O)c4ccccc4)C12)C3(C)C` (stereo partly specified), the growth inhibition in experiment [1] was -12.8%; in experiment [2] it was -28.4%; in experiment [3], -12.3%; in experiment [4] it was -5.9%; in experiment [5], -29.4%; in experiment [6], -8.65%.
In the case of `CC(C)N1C(=O)NC(=O)C2(CCCC2)C1=O`, the growth inhibition in experiment [1] is -2.15%; in experiment [2], 3.05%; in experiment [3] it was -1.5%; in experiment [4], -28.4%; in experiment [5] it was -12.6%; in experiment [6], -2.5%.
On to `O.O.[Cl][Pt+2][Cl].[NH-]CC[NH-]`, for which the growth inhibition in experiment [1] is 23.6%; in experiment [2] it was 10.7%; in experiment [3], -2.15%; in experiment [4] it was 41.5%; in experiment [5], 16%; in experiment [6], 9.85%.
In the case of `O=c1[nH]cc(Cn2cccc3c(=O)ncnc2-3)c(=O)[nH]1`, the growth inhibition in experiment [1] was 14.9%; in experiment [2] it was 5.05%; in experiment [3], -4.45%; in experiment [4] it was -43.5%; in experiment [5], -16.7%; in experiment [6], -5.7%.
With `NC(N)=NC(N)=Nc1ccc(Cl)cc1`, the growth inhibition in experiment [1] is 0.9%; in experiment [2] it was -2.65%; in experiment [3] it was 3.45%; in experiment [4], 2.8%; in experiment [5] it was -1.9%; in experiment [6], -1.55%.
On to `CCOP(=O)(CC#N)OCC`, for which the growth inhibition was -6.85% in experiment [1]; -11.7% in experiment [2]; -7.05% in experiment [3]; -6.4% in experiment [4]; 2.7% in experiment [5]; 0% in experiment [6].
As to `[NH2-].[NH2-].[NH2-].[NH2-].[NH2-].[NH2-].[Ru+6]`, the growth inhibition in experiment [1] is -15.8%; in experiment [2], -12.1%; in experiment [3] it was -21.9%; in experiment [4] it was 9.4%; in experiment [5] it was -24.1%; in experiment [6], -20.8%.
In the case of `C=CCP(c1ccccc1)c1ccccc1`, the growth inhibition was -2% in experiment [1]; -3.75% in experiment [2]; -8.65% in experiment [3]; 8% in experiment [4]; 9.1% in experiment [5]; -13.5% in experiment [6].
Regarding `CN(C1CCCC1)C1CCCC1`, the growth inhibition in experiment [1] is -27.1%; in experiment [2] it was -25.9%; in experiment [3] it was -24.1%; in experiment [4], 5.3%; in experiment [5], 2.25%; in experiment [6] it was -7.7%.
Turning to `CC(=O)OC1OC(CS[As](C)C)C(OC(C)=O)C(OC(C)=O)C1OC(C)=O` (stereo unspecified), the growth inhibition was 58.6% in experiment [1]; -3.05% in experiment [2]; 54.8% in experiment [3]; 28.7% in experiment [4]; 17.6% in experiment [5]; 52.5% in experiment [6].
As for `COC(=O)CCCCCCCCCCN(CCCl)CCCl`, the growth inhibition in experiment [1] is 39.6%; in experiment [2], 29.1%; in experiment [3], 31.9%; in experiment [4], 26.2%; in experiment [5], 21%; in experiment [6] it was 67%.
For the compound `O=C=Nc1ccc(Br)cc1`, the growth inhibition in experiment [1] is 25.6%; in experiment [2] it was 11.6%; in experiment [3], 15.8%; in experiment [4], -17.2%; in experiment [5], 23.9%; in experiment [6], 29.4%.
`CC(C)CC(NC(=O)CF)C(=O)O` (stereo unspecified): the growth inhibition was 3.45% in experiment [1]; 0.05% in experiment [2]; -4.7% in experiment [3]; 1.4% in experiment [4]; 4.05% in experiment [5]; -3.05% in experiment [6].
For the compound `COc1cc(C)c(C(CC(=O)O)CC(=O)N(CCCl)CCCl)cc1C(C)C` (stereo unspecified), the growth inhibition in experiment [1] is 60.4%; in experiment [2], 4.3%; in experiment [3], 20.1%; in experiment [4], 28.2%; in experiment [5] it was 4.5%; in experiment [6] it was 57.6%.
For `CC12CC/C(=C3/C=CC(=O)S3)C=C1CCC1C2CCC2(C)C(O)CCC12` (stereo unspecified), the growth inhibition in experiment [1] is 23.9%; in experiment [2] it was -5.55%; in experiment [3] it was 4.95%; in experiment [4], 10.3%; in experiment [5], -19.6%; in experiment [6], 15.8%.
For `O=[N+]([O-])c1ccc(/C=C/C=C/C=C/C=C/c2ccc(S(=O)(=O)F)cc2Cl)c(Cl)c1`, the growth inhibition in experiment [1] is -1.05%; in experiment [2] it was -2.85%; in experiment [3], -14.8%; in experiment [4], 7.15%; in experiment [5], -10.3%; in experiment [6], -1.2%.
On to `CN1CC[CH2][Sn]([Cl])([Cl])[CH2]CC1`, for which the growth inhibition in experiment [1] is -1.25%; in experiment [2], -5.9%; in experiment [3] it was 1.15%; in experiment [4], 1.3%; in experiment [5], -17.2%; in experiment [6], 13%.
